# Reference: PubChem BioAssay (Tox21)
# Values joined by “and” are separate entries in the source; they are usually repeats but may differ in a detail not shown here. Equal values may be shown once. Inconclusive results are not listed. Entries that show only a call come without a potency. Some compounds were tested as several samples or in several runs, with calls that do not always agree. Active and inactive are the calls of the source. Calls come from the whole dose curve.
# Assay: Nuclear factor erythroid 2-related factor 2/antioxidant responsive element (Nrf2/ARE) small molecule agonists: luciferase reporter gene qHTS assay in human keratinocytes (AID 1919969); note: nearly all actives have a fitted effect of over 35% in size
# Details: KeratinoSens HaCaT ARE-luciferase, luminescence, 24 h; series mostly up to 92.4 µM
# From the text: National Center for Advancing Translational Sciences [NCATS]
# Division of Preclinical Innovation [DPI]
# U.S. Environmental Protection Agency [EPA]
# National Institutes of Environmental Health Sciences [NIEHS]
# National Toxicology Program [NTP]
# U.S. Food and Drug Administration [FDA]
# Oxidative stress has been implicated in the pathogenesis of a variety of diseases ranging from cancer to neurodegeneration. The antioxidant response element (ARE) signaling pathway plays an important role in the amelioration of oxidative stress. The KeratinoSens (Givaudan, Switzerland) is an in vitro test method which quantifies luciferase induction as a measure of activation of Keap1-Nrf2-antioxidationt/electrophile response element (ARE) dependant pathway in HaCaT human keratinocytes stably transfected with a selectable plasmid. The KeratinoSens assay is a cell-based assay with a reporter cell line to detect potential skin sensitizers by their ability to induce the Nrf2/ARE-response. The activation of the report gene under culture conditions can be detected by ONE-Glo Luciferase Assay System (Promega, Madison, WI). This cell line has been used to screen the Tox21 10K compound library to identify agonists that induce oxidative stress. The cytotoxicity of the Tox21 compound library against the KS-ARE cell line was tested in parallel by measuring the cell viability using CellTiter- Fluor assay system (Promega, Madison, WI) in the same wells.
# HaCaT derived cell line KeratinoSens were dispensed at 1,500 cells/5uL/well in 1536-well white wall/solid bottom plates using a Multidrop Combi (ThermoFisher Scientific, Waltham, MA) dispenser. After the assay plates were incubated at 37 C/5% CO2 for 5 h, 23 nL of compounds dissolved in DMSO, positive controls or DMSO only was transferred to the assay plate by a pintool workstation (Kalypsys, San Diego, CA). The plates were incubated at 37 C/5% CO2 for 23 h, followed by addition of 1uL/well of CellTiter-Fluor reagent into the assay plates using a Flying Reagent Dispenser (Aurora Discovery, San Diego, CA) for cell viability readout that measures cytotoxicity. After 1 h incubation at 37 C/5% CO2 the fluorescence intensity was measured using a ViewLux (PerkinElmer, Shelton, CT) plate reader. Then 4uL/well of One-Glo were added using a Flying Reagent Dispenser. After the plates were incubated at room temperature for 30 min, the luminescence intensity in the assay plates was measured using ViewLux plate reader.
# Potency is the fitted concentration of half-maximal effect.
row,SMILES,Potency
1,Nc1cccc(N)c1,inactive and 21.4 µM (active)
2,C=C(C)C(=O)OCC(C)O (stereo not given),inactive
3,Nc1ccc(Cl)cc1Cl,inactive
4,NC(=O)N1c2ccccc2C=Cc2ccccc21,inactive
5,O=c1[nH]c(=O)n([C@H]2C[C@H](O)[C@@H](CO)O2)cc1Br,inactive
6,Cc1ccc(C)c(S(=O)(=O)O)c1,inactive
7,CCc1cccc(C)c1N,inactive
8,C#CCN(C)Cc1ccccc1,inactive
9,c1ccc2[nH]ccc2c1,6.01 µM (active) and inactive
10,CC(C)(Oc1ccc(Cl)cc1)C(=O)O,inactive
11,Cc1c(N(C)C)c(=O)n(-c2ccccc2)n1C,69.8 µM (active) and inactive
12,O=C(O)c1ccc(S(=O)(=O)N(Cl)Cl)cc1,inactive
13,c1ccc2[nH]c(-c3cscn3)nc2c1,27.3 µM (active) and 6.68 µM (active)
14,O=C(O)c1cccc(C(=O)O)c1,inactive
15,CNC[C@H](O)[C@@H](O)[C@H](O)[C@H](O)CO,inactive
16,C[C@@H](O)[C@H]1C(=O)N2C(C(=O)O)=C(S[C@@H]3CN[C@H](C(=O)N(C)C)C3)[C@H](C)[C@H]12,inactive
17,CNC[C@H](O)c1ccc(O)c(O)c1,inactive
18,Cc1c(OCC(F)(F)F)ccnc1CS(=O)c1nc2ccccc2[nH]1 (stereo not given),24.3 µM (active) and 33.5 µM (active)
19,C=C(C)C(=O)OCCC[Si](OC)(OC)OC,inactive
20,COC(=O)C1CCC(C(=O)OC)CC1 (stereo not given),inactive

row,SMILES,Potency
1,CN(C)c1nc(N(C)C)nc(N(C)C)n1,3.94 µM (active) and inactive
2,N#Cc1ccccc1,inactive
3,O=[N+]([O-])c1cccc(Cl)c1,inactive
4,CCOC(N)=O,inactive
5,CN(C)CCN(Cc1cccs1)c1ccccn1,inactive
6,CC(=O)OC/C=C(\C)CCC=C(C)C,inactive
7,CCCCCCCCCCCCCC[N+](C)(C)C,inactive
8,CCCN(CCC)C(=O)SCC,inactive
9,CCC(C)C=O (stereo not given),inactive
10,C=C(C)C(=O)OCC(CC)(COC(=O)C(=C)C)COC(=O)C(=C)C,inactive
11,CC[C@H](C)C(=O)O[C@H]1C[C@@H](C)C=C2C=C[C@H](C)[C@H](CC[C@@H]3C[C@@H](O)CC(=O)O3)[C@H]21,inactive
12,NS(=O)(=O)O,inactive
13,C=C[C@@]1(C)CC(=O)[C@]2(O)[C@@]3(C)[C@@H](O)CCC(C)(C)[C@@H]3[C@H](O)[C@H](OC(C)=O)[C@@]2(C)O1,inactive
14,Fc1ccc(Br)cc1,inactive
15,CCCCC(C=O)CC (stereo not given),inactive
16,COC(=O)CCCC(=O)OC,inactive
17,Cc1cc(Cc2ccc(N)c(C)c2)ccc1N,inactive
18,CS(=O)(=O)c1ccc([C@@H](O)[C@@H](CO)NC(=O)C(Cl)Cl)cc1,inactive
19,N[C@@H](Cc1cc(I)c(Oc2ccc(O)c(I)c2)c(I)c1)C(=O)O,inactive
20,CC(CCO)CC(C)(C)C (stereo not given),inactive
